Results: PubChem BioAssay AID1159580 (chemical genetic matrix, 2015)
Out of some 5,500 compounds screened, about 2,000 (36%) were called active. Another 18% or so got no clear call; they are omitted. No stated cut-off is given here; in the data, active means normalized growth mostly below about 0.91 (no sharp cut-off); inconclusive means no clear call, values can overlap the other calls; inactive means mostly above about 0.92. The list shows a part of the results.

Test: chemical genetic growth profiling, strain panel (AID 1159580);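 further: tested at 20 µM; growth read once vehicle control cultures reached saturation at 30 °C; 1 = growth at the plate median or of vehicle wells; lower values mean less growth of the strain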
Conditions: S. cerevisiae deletion strains, growth OD

Measured: normalized growth

CC(C)c1ccc(NCC(O)CSc2ccccc2)cc1 (stereo unspecified)
active: locus YHR030C, strain SLT2, active compounds read low 0.655 | locus YKL048C, strain ELM1, active compounds read low 0.731 | locus YLR113W, strain HOG1, active compounds read low 0.405 | locus YPL256C, strain CLN2, active compounds read low 0.621
inactive: locus YAR019C, strain CDC15, active compounds read low 0.956 | locus YBL105C, strain PKC1, active compounds read low 0.957 | locus YBR135W, strain CKS1, active compounds read low 0.952 | locus YBR136W, strain MEC1, active compounds read low 0.952 | locus YBR160W, strain CDC28, active compounds read low 0.966 | locus YDL017W, strain CDC7, active compounds read low 0.969 | locus YDL028C, strain MPS1, active compounds read low 0.955 | locus YDL101C, strain DUN1, active compounds read low 0.951 | locus YDL108W, strain KIN28, active compounds read low 0.943 | locus YDL132W, strain cdc53, active compounds read low 0.948 | locus YDL214C, strain PRR2, active compounds read low 0.808 | locus YDR052C, strain DBF4, active compounds read low 0.974 | locus YDR054C, strain cdc34, active compounds read low 0.947 | locus YDR226W, strain ADK1, active compounds read low 0.983 | locus YDR477W, strain SNF1, active compounds read low 0.805 | locus YER123W, strain YCK3, active compounds read low 0.755 | locus YER133W, strain GLC7, active compounds read low 0.796 | locus YFL009W, strain cdc4, active compounds read low 0.952 | locus YFL029C, strain CAK1, active compounds read low 0.952 | locus YFR003C, strain YPI1, active compounds read low 0.959 | locus YFR019W, strain FAB1, active compounds read low 0.928 | locus YFR028C, strain CDC14, active compounds read low 0.957 | locus YGR040W, strain KSS1, active compounds read low 0.801 | locus YGR052W, strain FMP48, active compounds read low 0.717 | locus YGR092W, strain DBF2, active compounds read low 0.696 | locus YHR079C, strain IRE1, active compounds read low 0.7 | locus YHR082C, strain KSP1, active compounds read low 0.733 | locus YHR205W, strain SCH9, active compounds read low 0.756 | locus YIL147C, strain SLN1, active compounds read low 0.952 | locus YJL095W, strain BCK1, active compounds read low 0.708 | locus YJL128C, strain PBS2, active compounds read low 0.968 | locus YJL157C, strain FAR1, active compounds read low 0.845 | locus YJR016C, strain ILV3, active compounds read low 0.962 | locus YJR066W, strain TOR1 (second series), active compounds read low 0.819 | locus YJR066W, strain TOR1, active compounds read low 0.786 | locus YKL067W, strain YNK1, active compounds read low 0.834 | locus YKL101W, strain HSL1, active compounds read low 0.746 | locus YKL193C, strain SDS22, active compounds read low 0.944 | locus YKL203C, strain TOR2, active compounds read low 0.814 | locus YLR133W, strain CKI1, active compounds read low 0.843 | locus YLR403W, strain SFP1, active compounds read low 0.842 | locus YML070W, strain DAK1, active compounds read low 0.766 | locus YMR001C, strain CDC5, active compounds read low 0.956 | locus YMR205C, strain PFK2 (second series), active compounds read low 0.815 | locus YMR277W, strain FCP1, active compounds read low 0.953 | locus YNL006W, strain LST8, active compounds read low 0.962 | locus YNL020C, strain ARK1, active compounds read low 0.812 | locus YNL161W, strain CBK1, active compounds read low 0.963 | locus YNL183C, strain NPR1, active compounds read low 0.64 | locus YNL207W, strain RIO2, active compounds read low 0.951 | locus YNL222W, strain SSU72, active compounds read low 0.953 | locus YNL307C, strain MCK1 (second series), active compounds read low 0.802 | locus YOL078W, strain AVO1, active compounds read low 0.958 | locus YOL136C, strain PFK27, active compounds read low 0.781 | locus YOR061W, strain CKA2, active compounds read low 0.856 | locus YOR119C, strain RIO1, active compounds read low 0.761 | locus YOR231W, strain MKK1, active compounds read low 0.634 | locus YOR329C, strain SCD5, active compounds read low 0.964 | locus YPL031C, strain PHO85, active compounds read low 0.74 | locus YPL153C, strain RAD53, active compounds read low 0.741 | locus YPL204W, strain HRR25, active compounds read low 0.696 | locus YPL209C, strain IPL1, active compounds read low 0.964 | locus YPR025C, strain CCL1, active compounds read low 0.957 | locus YPR106W, strain ISR1, active compounds read low 0.94 | locus YPR111W, strain DBF20, active compounds read low 0.936 | strain NNK1, active compounds read low 0.913 | strain TSCII, active compounds read low 0.954
